This is an account of results in the supplement of paper PMC11219838.

The test system of this assay is Caenorhabditis elegans L1 (N2). Briefly: survival and reproduction score of C. elegans L1 (0: 0-10 living worms, 1: 11-20, 2: 21-50, 3: >50, 4: overgrown) (score 0-4); higher = more worms, less nematicidal, active = 1 or less; extreme values may be limits of the assay. Conditions: 60 µM; 6 days; temperature: 20 °C. The method, boiled down: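 Synchronized C. elegans N2 L1s (about 20 per well) were grown in 96-well plates in liquid NGM with E. coli HB101 and compound at 60 µM final (0.6% v/v DMSO), shaken sealed at 200 rpm and 20 °C for 6 days. The ordinal score for survival and reproduction counted living worms per well under a dissection microscope. The scale ran 0 (0–10 worms) to 4 (overgrown, starved), averaged over two biological replicates.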
Consider `O=C(CSc1nnc(-c2ccco2)o1)Nc1ccccc1F`, for which the “survival and reproduction score” value is 4 (inactive).
In the case of `O=C(CSc1nnc(-c2ccccc2)o1)OCc1ccccc1` it was 4 (inactive).
In the case of `Cc1cc(C)nc(SCc2nc(-c3ccccc3)no2)n1` it was 4 (inactive); in that of `COc1ccc(-c2nc(-c3ccc(C(F)(F)F)cc3)no2)cc1`, 4 (inactive); in that of `COc1ccccc1-c1nc(-c2cccc(Br)c2)no1`, 4 (inactive).
In the case of `c1ccc(-c2noc(-c3cccs3)n2)cc1` [tioxazafen] it was 0 (active); in that of `C=CCOc1cccc(-c2nc(-c3cccnc3)no2)c1`, 0 (active).
`Brc1ccc(-c2nnc(-c3cccs3)o2)o1`: the “survival and reproduction score” value was 0 (active).
In the case of `COc1ccc(-c2nnc(SCC(=O)Nc3ccc(Cl)c(Br)c3)o2)cc1` it was 4 (inactive); in that of `Cc1ccc(-c2noc(CSc3nc(C)cc(C)n3)n2)cc1`, 4 (inactive); in that of `O=C(Nc1ccccc1-c1nc(-c2cccnc2)no1)c1ccc(Cl)cc1`, 4 (inactive).
With `Clc1ccc(OCc2nc(-c3ccccc3)no2)cc1`, the “survival and reproduction score” value is 4 (inactive).
In the case of `CCCOc1ccc(-c2nc(-c3cccnc3)no2)cc1` it was 0 (active); in that of `COc1ccc(-c2nnc(SCc3ccccc3)o2)cc1`, 4 (inactive).
With `O=C(CSc1nnc(-c2cccc(Br)c2)o1)c1ccccc1` the figure was 4 (inactive); with `Cc1ccc(-c2nc(-c3ccccc3)no2)cc1C`, 4 (inactive).
In the case of `Cc1ccc(-c2noc(COc3cc(C)cc(C)c3)n2)cc1` it was 4 (inactive); in that of `O=C(CSc1nnc(-c2ccccc2)o1)Nc1cccc(F)c1`, 4 (inactive); in that of `Clc1cc(Br)ccc1OCc1nc(-c2ccncc2)no1`, 4 (inactive).
Consider `COc1ccc(Cl)cc1-c1nc(-c2ccccc2C)no1`, for which the “survival and reproduction score” value is 4 (inactive).
With `COc1ccc(-c2nnc(SCC(=O)Nc3ccc(C(C)C)cc3)o2)cc1` the figure was 4 (inactive).
In the case of `COc1cccc(OCc2nc(-c3cccc(Br)c3)no2)c1` it was 4 (inactive).
As for `Clc1ccc(-c2noc(-c3cccnc3)n2)cc1`, the “survival and reproduction score” value was 0 (active).
Regarding `COc1ccc(C(=O)CSc2nnc(-c3ccccc3)o2)cc1`, the “survival and reproduction score” value was 4 (inactive).
With `COc1ccccc1NC(=O)CSc1nnc(-c2cccc3ccccc23)o1` the figure was 4 (inactive); with `Cc1cc(C)c(OCc2nc(-c3ccncc3)no2)c(C)c1`, 4 (inactive); with `COc1cccc(-c2nnc(SCc3ccccc3C)o2)c1`, 4 (inactive).
In the case of `COc1ccc(-c2nnc(SCC(=O)c3ccc(C)o3)o2)cc1` it was 2 (inactive).
In the case of `Cc1ccc(OC(C)c2nc(-c3ccncc3)no2)cc1C` (stereo not drawn) it was 4 (inactive).
As to `COc1ccc(-c2noc(CSc3nc(C)cc(C)n3)n2)cc1`, the “survival and reproduction score” value is 4 (inactive).
In the case of `Brc1ccc(OCc2nc(-c3ccc4c(c3)OCO4)no2)cc1` it was 4 (inactive); in that of `Fc1cccc(-c2nc(-c3ccccc3)no2)c1`, 0 (active); in that of `CCOc1ccccc1-c1nnc(SCc2ccccc2)o1`, 4 (inactive).
In the case of `Cc1cccc(-c2noc(COc3ccc(C)c(C)c3)n2)c1` it was 4 (inactive).
With `COc1ccccc1-c1nnc(SCC(=O)Nc2ccc(C)cc2)o1` the figure was 4 (inactive); with `COc1ccc(-c2noc(-c3ccccc3C)n2)cc1`, 0 (active).
Turning to `Cc1ccccc1OCc1nc(-c2ccc(NC(=O)c3ccc(Br)o3)cc2)no1`, the “survival and reproduction score” value was 4 (inactive).
In the case of `COc1cccc(-c2nnc(SCC(=O)Nc3cccc(C(F)(F)F)c3)o2)c1` it was 4 (inactive).
